The full ranking holds about 68,000 sequences; the median of “fluorescence intensity (a.u.)” is about 9,100, and the highest 2% start at about 16,000. Only a selection was taken, and the highest values are over-represented in it overall.

OsWRKY34, sequence (Q0JBA9 entry or part of it): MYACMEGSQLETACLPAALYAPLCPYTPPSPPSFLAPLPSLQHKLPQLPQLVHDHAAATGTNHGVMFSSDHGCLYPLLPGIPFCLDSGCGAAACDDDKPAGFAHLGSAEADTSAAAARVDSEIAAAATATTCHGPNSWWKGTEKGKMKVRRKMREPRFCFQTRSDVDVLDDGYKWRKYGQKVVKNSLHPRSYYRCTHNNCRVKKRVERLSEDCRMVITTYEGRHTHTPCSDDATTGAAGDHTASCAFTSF

In the assay the target is OsWRKY34 (Oryza sativa, UniProt Q0JBA9 1-250). The assay is described as follows: protein-binding microarray (RPBM); PBS, 2% BSA, 51.3 ng/ul salmon testes DNA, 50 uM zinc acetate, 200 nM TF, 25 C, 1 h; high values mean tight binding. The settings on record: protein: recombinant; tags: N-terminal polyhistidine and DsRed monomer fusion (pET32a); label: CyDye5-dUTP incorporated in the synthesized complementary strand; 3' TTTTT single-stranded linker to array surface; dsDNA, one strand shown. In outline:
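For the binding signal, per-feature fluorescence intensity was read in arbitrary units on an Axon 4000B scanner. Before scanning, a 2% BSA-blocked custom Agilent array made double-stranded with Cy5-dUTP was washed after 1 h at 25 °C with 200 nM protein and 50 µM zinc acetate. The proteins were Ni–NTA-purified transcription factors with N-terminal polyhistidine and DsRed fusions, expressed in E. coli BL21-CodonPlus.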
As for “CCACCTGCTCGCCGTCGACGCCGCCCTCGCCATCTTCAATCGGAGTCACCTAGTGCAG”, the binding signal was 12800 fluorescence intensity (a.u.).

In the case of “TTGACGCCGTTGACTTTTTAAAAAATATTTGACCGTTCTTCGGAGTCACCTAGTGCAG”, the binding signal was 37100 fluorescence intensity (a.u.).

For the sequence “CCAATTTTTTTTTCTCCTTTTGCTTTTTTTCATCAAGAACCGGAGTCACCTAGTGCAG”, the binding signal was 8740 fluorescence intensity (a.u.).

Take “CCTTAACACTTAATCCATGTGATGCATCTGTCATGCAACTCGGAGTCACCTAGTGCAG”: the binding signal was 8250 fluorescence intensity (a.u.).

For “GTTTGTGGTTCAGTTTTTGTCCCCATGGGTCTCTTAGCGGCGGAGTCACCTAGTGCAG”, the binding signal was 9120 fluorescence intensity (a.u.).

For the sequence “GGTTGGTTTCTTTCGTTGGATTGTTTCGAGCCAGGGTTTCCGGAGTCACCTAGTGCAG”, the binding signal was 16900 fluorescence intensity (a.u.).

For “CCCGTTCTAATTCAGTTTCTCCCTTTCTTACCGCATGTACCGGAGTCACCTAGTGCAG”, the binding signal was 8490 fluorescence intensity (a.u.).

Take “ACTGAGTACTGTTCGGTTGGGTCTGGCATCGGATGTTTCCCGGAGTCACCTAGTGCAG”: the binding signal was 8340 fluorescence intensity (a.u.).

For “TTGGTGGTTGGTGGGGAGCGTGGAGATGGCGGGGCTGTCCCGGAGTCACCTAGTGCAG”, the binding signal is 22200 fluorescence intensity (a.u.).

“TCCACATCATCCGACCAACTCTACCAGCCATTCCACCCGCCGGAGTCACCTAGTGCAG”: the binding signal is 9160 fluorescence intensity (a.u.).

Turning to “TCCATTTCCCGCCGCCTCCCCTCTCGCGATCCATATCCATCGGAGTCACCTAGTGCAG”, the binding signal is 8050 fluorescence intensity (a.u.).

As for “CACACTATAGCTAGTACTAGTACTAGTACTACTTAAACTACGGAGTCACCTAGTGCAG”, the binding signal was 8120 fluorescence intensity (a.u.).

Turning to “TTTTTGGGTGGGAGTTGTATTTTTTTAACATGTGGGAAAACGGAGTCACCTAGTGCAG”, the binding signal is 21300 fluorescence intensity (a.u.).

Regarding “GCTACCATCGTCACCGCCTCAACCAAGCTACCCGTGTCTCCGGAGTCACCTAGTGCAG”, the binding signal is 10400 fluorescence intensity (a.u.).

With “TCGCTGCTCTGCCCTTTTCCCTTTTTTTTTCTTTCTTCATCGGAGTCACCTAGTGCAG”, the binding signal is 10200 fluorescence intensity (a.u.).

“ATGTTTGACACCGTTGACTTTTTAGTACGTGTTTGACCATCGGAGTCACCTAGTGCAG”: the binding signal was 28200 fluorescence intensity (a.u.).

Consider “GGAGGTGGAGGCGGCGGAGGAGGTGGTGGTGGAGGTGGAGCGGAGTCACCTAGTGCAG”, for which the binding signal was 17900 fluorescence intensity (a.u.).

As for “GATACAACCATTGCTCACATCATGGATGAACAAGATGACACGGAGTCACCTAGTGCAG”, the binding signal is 8160 fluorescence intensity (a.u.).

Take “GTAGGAAAGTTTGTTTGTGTGTGTAGAAAAGTTTTGATGTCGGAGTCACCTAGTGCAG”: the binding signal is 21000 fluorescence intensity (a.u.).

Regarding “CATTTAATCTCCTCGTTACCGCTCAATTAACGCACCGATTCGGAGTCACCTAGTGCAG”, the binding signal was 8880 fluorescence intensity (a.u.).

In the case of “AAACCCACCCACCCAGCGCTTCTTCTTTCCTTTCTTTATTCGGAGTCACCTAGTGCAG”, the binding signal is 12900 fluorescence intensity (a.u.).

For the sequence “ATTTTGGTCAAATTTAAACTAATCTAAGTTTGACTAATTTCGGAGTCACCTAGTGCAG”, the binding signal is 8610 fluorescence intensity (a.u.).

Take “TTGGTAGAGTTGTCCGTTTGGATTTTGGCCTCCCTTTTTTCGGAGTCACCTAGTGCAG”: the binding signal is 8380 fluorescence intensity (a.u.).

Regarding “CACACACACTGCACTTCGGCTCACTCTCTCCACTGTTCTTCGGAGTCACCTAGTGCAG”, the binding signal was 16700 fluorescence intensity (a.u.).

On to “ACGGGGATGACTCCGATGACTCTCCTGGCCTCGCCGCCTCCGGAGTCACCTAGTGCAG”, for which the binding signal was 8120 fluorescence intensity (a.u.).

On to “ATTTTTGACGCCGTTGACTTTTTTTAAATATGTTTGACCGCGGAGTCACCTAGTGCAG”, for which the binding signal is 46900 fluorescence intensity (a.u.).

Turning to “CGGAGAAGTCCGGGCAGGCAAGGGGATGGGGATGGGGATGCGGAGTCACCTAGTGCAG”, the binding signal is 12400 fluorescence intensity (a.u.).

For “AAACTACCATGGGACTTATATTGCTCCGGTTTTGATAGTTCGGAGTCACCTAGTGCAG”, the binding signal is 8480 fluorescence intensity (a.u.).

Regarding “GCCTACTTAAATTACATTTCCGCACCCACACCACACACACCGGAGTCACCTAGTGCAG”, the binding signal was 11400 fluorescence intensity (a.u.).

In the case of “ACTCCATATCGCTTCGCGATTTTTTGTTGACCAAATCAATCGGAGTCACCTAGTGCAG”, the binding signal is 9610 fluorescence intensity (a.u.).

As for “GTGGACGTTTTTGACTTTGTACTTTCAACGTTTGACCATTCGGAGTCACCTAGTGCAG”, the binding signal is 13900 fluorescence intensity (a.u.).

Turning to “CCTTCTTGTCCTGCTCCCGCGCCGGCTCCGACCGGGTCCTCGGAGTCACCTAGTGCAG”, the binding signal is 8600 fluorescence intensity (a.u.).

For “TCCAATCTGTGCTGCCTTTATATTAGTTCCACCAAGAAGACGGAGTCACCTAGTGCAG”, the binding signal is 9380 fluorescence intensity (a.u.).

Regarding “TACTGTATAGTTGTTACAACTTCCTTTTTAATTATTCAATCGGAGTCACCTAGTGCAG”, the binding signal was 8060 fluorescence intensity (a.u.).

Consider “GTCCTCGTTTTTTTTTTCCTTCTCTTTTTCTTTTCCTTTTCGGAGTCACCTAGTGCAG”, for which the binding signal was 9450 fluorescence intensity (a.u.).

With “CCTGTGTGTTGGTGCTGTCGGTATGTGGGTGGTGGTATTTCGGAGTCACCTAGTGCAG”, the binding signal is 14600 fluorescence intensity (a.u.).

As to “TTTAACCTAAACCACATGTGAATTTCTTCTTATGTATTCCCGGAGTCACCTAGTGCAG”, the binding signal is 8700 fluorescence intensity (a.u.).

As for “ATTTCCCCTGAACTCTACGTTTACAGGTTATGGTTATCTCCGGAGTCACCTAGTGCAG”, the binding signal is 8350 fluorescence intensity (a.u.).

“TGCATTTCAATTCAAATTTAAGTTGATTCGTTGACTTGTTCGGAGTCACCTAGTGCAG”: the binding signal was 10100 fluorescence intensity (a.u.).

Turning to “TAATTCATGGTTGGTTTTTAATTATATTTCCCTCCTTAAACGGAGTCACCTAGTGCAG”, the binding signal is 9580 fluorescence intensity (a.u.).

“ATTTTAGGGGAGGGTTTTACTTAGCAACTTTCATCTTATTCGGAGTCACCTAGTGCAG”: the binding signal is 15800 fluorescence intensity (a.u.).

Consider “GAGAGCTTTGCGGCGGGCATGCGGGTGGGGATTCACCGCGCGGAGTCACCTAGTGCAG”, for which the binding signal is 10600 fluorescence intensity (a.u.).

Consider “CATGTGTTTACTGGGGTGGTTGTTGTAACAAAATTGAGTACGGAGTCACCTAGTGCAG”, for which the binding signal is 9360 fluorescence intensity (a.u.).

In the case of “AGCTGGCGGCTGGCGGGTGGTGGTGGTGGCTGGCGGCGGGCGGAGTCACCTAGTGCAG”, the binding signal was 13900 fluorescence intensity (a.u.).

With “ATCCCAATCCATGATCCAGCCATTCATCATCTGCATATATCGGAGTCACCTAGTGCAG”, the binding signal is 9790 fluorescence intensity (a.u.).

For “TTTAGGGGTGTTTGGTTGAGGGGTGAGTGGGATGGGTTGGCGGAGTCACCTAGTGCAG”, the binding signal is 10300 fluorescence intensity (a.u.).

In the case of “AGTCTGGCTTGCACATCTGCTGTTTACAACACATCAAATTCGGAGTCACCTAGTGCAG”, the binding signal was 9810 fluorescence intensity (a.u.).

Turning to “ACTCTCCCGTTATTGCCGCCACCGGACCGCTAGCTCCGCACGGAGTCACCTAGTGCAG”, the binding signal is 9570 fluorescence intensity (a.u.).

In the case of “GTCTACTTGTTTGGTGTAATTTATTTTTTTTCTTTCGCTTCGGAGTCACCTAGTGCAG”, the binding signal is 9740 fluorescence intensity (a.u.).

Take “TGTATGATGCTGTTGACTTTTTATCCAACGTTTGACCATCCGGAGTCACCTAGTGCAG”: the binding signal was 21200 fluorescence intensity (a.u.).

Take “GTAACCCTAATTTCAGAAACTAAACACAGTCACGTAAGAACGGAGTCACCTAGTGCAG”: the binding signal was 65500 fluorescence intensity (a.u.).

On to “ATATACACATTCTCCCATTGCTATATTATCTGTATTCTGACGGAGTCACCTAGTGCAG”, for which the binding signal is 13400 fluorescence intensity (a.u.).

As for “GTTACTGCACATTGACCATCGCGTTACTGCACCGTTCTGCCGGAGTCACCTAGTGCAG”, the binding signal is 8940 fluorescence intensity (a.u.).

“GGTGGTGGTGGTGGTGCCGGAGCTGGGGAGAAGAGGAGGACGGAGTCACCTAGTGCAG”: the binding signal was 9350 fluorescence intensity (a.u.).

These data come from paper PMC7819943, “Rice protein-binding microarrays: a tool to detect cis-acting elements near promoter regions in rice”.
